Source: PubChem BioAssay AID686949 (The Scripps Research Institute Molecular Screening Center, 2013)
Hit rate of the full screen: of about 3,200 compounds, about 2,200 (69%) were called active. The set was probably picked from earlier hits. A selection follows. Unmarked numbers belong to inactive results.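 How the source made its calls: active means activation, as change over the incubation, above the mean of all tested compounds plus 3 SD (cut at about 13% in these data); inactive means the rest.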

These compounds were tested against Kallikrein-7 (Homo sapiens) (UniProt P49862) (assay: proKLK7 zymogen activators, confirmation, biochemical, fluorescence intensity, triplicate (AID 686949)). Conditions: purified proKLK7, EDANS-DABCYL substrate fluorescence; at 7 µM; active compounds read high; scaled: vehicle 0, mature enzyme 100.
Chain of Kallikrein-7 (Homo sapiens) (P49862 whole entry, looked up): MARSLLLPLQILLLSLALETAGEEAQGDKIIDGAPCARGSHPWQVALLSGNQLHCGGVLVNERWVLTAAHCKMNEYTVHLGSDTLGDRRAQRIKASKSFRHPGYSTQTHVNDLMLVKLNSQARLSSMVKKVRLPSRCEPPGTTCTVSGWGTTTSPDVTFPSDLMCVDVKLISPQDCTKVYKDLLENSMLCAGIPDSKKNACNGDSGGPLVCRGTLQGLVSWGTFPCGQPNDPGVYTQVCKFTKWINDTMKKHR
CCCCCn1c(=O)c(C(=O)OCC)c(Cl)c2ccccc21 gave an activation of -0.17%. CCOCCCNC(=O)c1cc2c(=O)n3ccccc3nc2s1 was tested, and the activation was 74.1% (active). CCCCc1cc(=O)oc2cc(C)cc(OCc3nn[nH]n3)c12 was tested, and the activation was 28.8% (active). COc1ccc(-c2cc(C(=O)n3cnc4ccccc43)c3ccccc3n2)cc1 was tested, and the activation was 56.7% (active). With CCOc1ccc(-n2c(SCC(=O)Nc3cc(C)c(NC(=O)c4ccccc4)cc3OC)nnc2-c2cccs2)cc1 the activation was 15.9% (active). In the case of c1ccc(-c2cn3cccnc3n2)cc1, the activation is reported as 68.7% (active). In the case of O=c1c(-c2ccccc2)coc2c(CN3CCOCC3)c(O)ccc12, the activation is reported as 18.1% (active). For CCOc1c2ccc(C(=O)NCc3ccc4c(c3)OCO4)cc2nn1C, the activation was 7.8%. In the case of Cc1cc(=O)oc2c3c(cc(OCC(=O)N[C@H](C(=O)O)c4ccccc4)c12)OC(C)(C)CC3, the activation is reported as 34% (active). With COc1ccc(CCNC(=O)Nc2ccc3c(c2)c(=O)n(C)n3C)cc1OC the activation was 24.5% (active). For Cc1nc2ccccc2cc1O, the activation was -5.12%. CCCCN(C)CCCNC(=O)c1cc(-c2cccs2)nc2ccccc12 was tested, and the activation was -47.1%. In the case of CC(=O)Nc1nc2ncccn2c1-c1ccc(C(F)(F)F)cc1, the activation is reported as 30.9% (active). In the case of Cc1cc2cc3n(c2nn1)N=C(Cl)CC3, the activation is reported as 33.3% (active). With CC(=O)Nc1cc2ccc(OC(C)=O)cc2oc1=O the activation was 125% (active). COc1cccc(OCc2cc(/C=N/NC(=O)c3nc(Cl)c(Cl)c(N)c3Cl)ccc2OC)c1 was tested, and the activation was 62.4% (active). In the case of Cc1c(C)c2c(OCC(=O)N[C@@H](C(=O)O)c3ccccc3)cc3c(c2oc1=O)CCC(C)(C)O3, the activation is reported as 36.6% (active). In the case of COCCCn1c(-c2cccs2)nc2nc3ccccc3nc21, the activation is reported as 24.1% (active). COCc1cc(=O)[nH]c2cc(NC(=O)C(F)(F)F)c(C)cc12 was tested, and the activation was 239% (active). For COc1cc2c(cc1OC)CC1(CCCCC1)N=C2, the activation was 43.5% (active). In the case of N#CC1=C(N)Oc2c(sc3ccccc23)C1c1ccco1 (stereo not given), the activation is reported as -25.1%. Nc1ccccc1-c1nc2ccncc2[nH]1 was tested, and the activation was 2.63%. With Cc1ccc(-c2nn(-c3ccccc3)cc2/C=C/C(=O)Nc2cccc(S(N)(=O)=O)c2)cc1 the activation was 263% (active). With CC(=O)Oc1ccc2c(C)c(CC(C)O)c(=O)oc2c1 (stereo not given) the activation was 72.5% (active). Cc1ccc2nc3c(cc(C(=O)NCCc4ccccc4)c(=N)n3CC3CCCO3)c(=O)n2c1 (stereo not given) showed an activation of -15.4%. For CN1c2ccccc2-c2nc3ccccc3n2C1c1ccco1 (stereo not given), the activation was 7.38%. With CCc1nc(Nc2ccc(NC(C)=O)cc2)c2oc3ccccc3c2n1 the activation was 69.9% (active). With COc1cccc(NC(=O)CN(C)C(=O)/C=C/c2cc(OC)ccc2OC)c1 the activation was -101%. With CN1CCCc2cc(C#N)c(=O)[nH]c21 the activation was 33.1% (active). In the case of CC(=O)Nc1nc(C)c(-c2csc(Nc3ccc(S(N)(=O)=O)cc3)n2)s1, the activation is reported as 17.4% (active). O=C(O)c1ccc2c(c1)C(=O)N(c1ccc(/C=C/C(=O)c3ccccc3)cc1)C2=O was tested, and the activation was 703% (active). In the case of CCCCN(CCCC)CC(O)Cn1c2ccccc2c(=O)c2ccccc21 (stereo not given), the activation is reported as 13.8% (active). COC(=O)Cc1cc(=O)oc2c(C)c(O)ccc12 was tested, and the activation was 68% (active). For CN(C(=O)c1ccccn1)c1nnc(-c2ccccn2)s1, the activation was 74% (active). With CCN1CCCC1CNC(=O)c1cc2cc(OC)c(OC)cc2[nH]1 (stereo not given) the activation was 24.7% (active). With Cc1nc2ccc(N)nc2nc1C the activation was 49.6% (active). In the case of CC(=O)Nc1ccc(-c2cn3cccnc3n2)cc1, the activation is reported as 74% (active). For CCCc1cc(=O)oc2c(C)c(O)c(CN3CCCCC3)cc12, the activation was 62.8% (active). For O=C(OC1CCOC1=O)c1ccc(-c2nc3ccccc3s2)s1 (stereo not given), the activation was 17.6% (active). CNc1cncc(-c2ccc(NS(C)(=O)=O)cc2)n1 was tested, and the activation was 39.7% (active). In the case of CCN(CC)CCCNC(=O)c1cc2c(=O)[nH]c3ccc(C)cc3c2s1, the activation is reported as 1.54%. In the case of CC(C)(C)C(=O)Nc1ccc(-c2cn3cccnc3n2)cc1, the activation is reported as 73.9% (active). Compound CCS(=O)(=O)Nc1cc(C(=O)OC)ccc1C(=O)OC has an activation of 10%. With O=C(Nc1nncs1)c1ccccc1NS(=O)(=O)c1cccs1 the activation was 26.4% (active). With CN(C(=O)c1cc2c(=O)n3ccccc3nc2s1)C1CCCCC1 the activation was 33% (active).
